These results are taken from PubChem BioAssay (NCI).

Some test systems named below: DU-145 prostate; K-562 leukemia; MALME-3M melanoma; MDA-MB-231 breast; RXF 393 renal; SF-268 CNS; SF-295 CNS; SF-539 CNS; UACC-257 melanoma; M14 melanoma.
Common to all, as to experiment: NCI-60 one-dose screen, 48 h (100 = growth as untreated, 0 = no growth, -100 = all killed)
Holding throughout (conditions): 10 µM

About 83,000 compounds went through this panel and 20% of them were active in at least one assay; those are over-represented in the sample as a whole.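 Step 1: grow cells in 96-well plates. Step 2: add test compound at a single concentration. Step 3: incubate 48 h. Step 4: record percent growth.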 Unmarked numbers belong to inactive results. Calls of active or inactive are those of the source. Rule for the calls: active = growth percent below 10; inactive = the rest.

Take `COc1ccc(/C=C2\CCCC3=C2NC(N)=NC3c2ccc(OC)c(OC)c2)cc1OC` (stereo not given): the growth in the test with DU-145 prostate is 76.7%; in the test on K-562 leukemia, 56%; in the test with MALME-3M melanoma it was 52.5%; in the test on MDA-MB-231 breast, 74%; in the test on RXF 393 renal, 20.9%; in the test on SF-268 CNS, 63.8%. For the same compound, the growth in the test on SF-295 CNS is 70.7%; with SF-539 CNS, 85.2%; in the test with UACC-257 melanoma, 46.2%; in the test with M14 melanoma, 57.3%.

For the compound `Cc1ccc(Cl)cc1NC(=O)CCl`, the growth was 99.8% in the test on DU-145 prostate; 39% with K-562 leukemia; 82.1% with MALME-3M melanoma; 98.5% with MDA-MB-231 breast; 91.8% with RXF 393 renal; 79.3% in the test on SF-268 CNS. Also, the growth is 104% in the test with SF-295 CNS, 102% with SF-539 CNS, 85.8% with UACC-257 melanoma and 62.7% in the test with M14 melanoma.

For `N=C1S/C(=C/c2ccc(-c3ccc4c(c3)C(=O)NC4=O)o2)C(=O)N1c1ccc(Br)cc1`, the growth in the test on DU-145 prostate was 27.8%; in the test with K-562 leukemia, 21.5%; with MALME-3M melanoma, 18.3%; in the test on MDA-MB-231 breast, 46.5%; with RXF 393 renal, -28.5% (active); with SF-268 CNS, 39.3%. The growth was 22.1% in the test with SF-295 CNS, 87.8% in the test with SF-539 CNS, 47.7% with UACC-257 melanoma and 36.7% with M14 melanoma.

Turning to `CN(C)CCC1(c2ccccc2)CCN(C)C1=O` (stereo not given), the growth with DU-145 prostate is 107%; in the test on K-562 leukemia it was 95.2%; with MALME-3M melanoma it was 94.8%; in the test on MDA-MB-231 breast it was 114%; in the test on RXF 393 renal, 96.1%; with SF-268 CNS it was 99.9%. The growth is 104% with SF-295 CNS, 103% with SF-539 CNS, 104% in the test with UACC-257 melanoma and 108% in the test with M14 melanoma.

`Cc1cc(O)ccc1C1=NN(c2ccc(S(C)(=O)=O)cc2)C(=O)CC1`: the growth in the test with DU-145 prostate is 92.2%; in the test with K-562 leukemia it was 20.6%; with MALME-3M melanoma, 52.7%; with MDA-MB-231 breast it was 74.8%; with RXF 393 renal, 81.2%; in the test on SF-268 CNS, 80.3%. In addition, the growth is 32.1% in the test with SF-295 CNS, 73.8% in the test with SF-539 CNS, 93% in the test with UACC-257 melanoma and 49.2% in the test on M14 melanoma.

Take `O=C1/C=C/[C@@H](O)[C@@H]2C[C@@H](O)C[C@H]2/C=C/CCC[C@H](CCc2ccc(C(F)(F)F)cc2)O1`: the growth in the test with DU-145 prostate was 19.5%; in the test with K-562 leukemia, 11.7%; in the test on MALME-3M melanoma, -13.9% (active); with MDA-MB-231 breast, -84% (active); in the test with RXF 393 renal, -31.6% (active); with SF-268 CNS, 4.75% (active). The growth with SF-295 CNS is 11.4%; with SF-539 CNS, 25.2%; in the test with UACC-257 melanoma it was 10.5%; in the test on M14 melanoma, 7.65% (active).

Turning to `COc1cc(/C=C/c2cc(/C=C/c3ccc(O)c(OC)c3)n(C(=O)Nc3ccccc3Cl)n2)ccc1O`, the growth was 1.28% (active) in the test with DU-145 prostate; 2.27% (active) in the test on K-562 leukemia; 8.27% (active) in the test on MALME-3M melanoma; 17.7% with MDA-MB-231 breast; -50.3% (active) in the test with RXF 393 renal; -6.38% (active) with SF-268 CNS. Besides, the growth in the test on SF-295 CNS is 2.83% (active); in the test with SF-539 CNS, 4.06% (active); in the test on UACC-257 melanoma, 1.28% (active); in the test on M14 melanoma, 0.265% (active).

For `c1ccc(CSc2ncccc2-c2nnc(SCCN3CCOCC3)o2)cc1`, the growth in the test with DU-145 prostate was 112%; in the test with K-562 leukemia, 117%; in the test on MALME-3M melanoma, 111%; with MDA-MB-231 breast it was 114%; in the test on RXF 393 renal, 123%; in the test with SF-268 CNS, 107%. Also, the growth with SF-295 CNS was 106%; in the test on SF-539 CNS it was 132%; with UACC-257 melanoma, 147%; in the test with M14 melanoma it was 108%.

Turning to `CCC(CC)n1c(C)cc(=O)n1C(CC)CC`, the growth in the test on DU-145 prostate was 113%; with K-562 leukemia, 105%; in the test on MALME-3M melanoma it was 142%; in the test on MDA-MB-231 breast, 109%; in the test on RXF 393 renal, 111%; with SF-268 CNS it was 100%. Moreover, the growth in the test with SF-295 CNS was 100%; in the test on SF-539 CNS, 96.7%; in the test with UACC-257 melanoma, 106%; with M14 melanoma, 110%.

`CS(=O)(=O)c1nccc(-c2c(-c3cccc(OCc4ccccc4)c3)nc3sccn23)n1`: the growth is -59.6% (active) in the test with DU-145 prostate; 47.1% in the test on K-562 leukemia; 58.7% with MALME-3M melanoma; 61.4% in the test with MDA-MB-231 breast; 90.7% in the test on RXF 393 renal; 97% with SF-268 CNS. Besides, the growth in the test on SF-295 CNS was 101%; with SF-539 CNS, 90%; with UACC-257 melanoma, 27.8%; in the test with M14 melanoma, 72.3%.

As for `Cc1ccc(-n2nnnc2N)c(C)c1`, the growth is 122% in the test with DU-145 prostate; 115% in the test with K-562 leukemia; 119% in the test on MALME-3M melanoma; 110% with MDA-MB-231 breast; 143% with RXF 393 renal; 114% in the test on SF-268 CNS. Moreover, the growth with SF-295 CNS is 96.7%; in the test on SF-539 CNS, 123%; with UACC-257 melanoma it was 108%; in the test on M14 melanoma it was 104%.

As for `CC1(C)N=C(N)N=C(N)N1c1cccc(C#N)c1`, the growth in the test with DU-145 prostate is 46.7%; with K-562 leukemia, 20.7%; in the test on MALME-3M melanoma, 70.7%; with MDA-MB-231 breast, 78.4%; with RXF 393 renal, 50.7%; with SF-268 CNS it was 29.8%. The growth in the test on SF-295 CNS was 35.3%; in the test on SF-539 CNS, 46.2%; in the test on UACC-257 melanoma, 73.3%; with M14 melanoma it was 40%.

`O=C(CCn1cnc2c(cc(-c3ccccc3)n2-c2ccccc2)c1=O)Nc1ccc(F)cc1`: the growth is 85.9% in the test with DU-145 prostate; 67.3% in the test with K-562 leukemia; 51.4% in the test with MALME-3M melanoma; 68.7% in the test with MDA-MB-231 breast; 1.78% (active) in the test on RXF 393 renal; 70% in the test with SF-268 CNS. For the same compound, the growth in the test on SF-295 CNS is 77.8%; in the test with SF-539 CNS it was 76.2%; in the test with UACC-257 melanoma, 86.2%; with M14 melanoma, 73.4%.

`CC(C)(O)CCl`: the growth with DU-145 prostate was 109%; in the test with K-562 leukemia it was 106%; in the test with MALME-3M melanoma, 116%; in the test with MDA-MB-231 breast it was 99.8%; in the test on RXF 393 renal, 117%; in the test on SF-268 CNS, 111%. The growth was 97.9% in the test on SF-295 CNS, 99.8% in the test on SF-539 CNS, 91.9% with UACC-257 melanoma and 108% with M14 melanoma.
